# Screen size: about 16,000 compounds; about 2,600 (16%) were called active. About 20% were inconclusive and are not listed. A selection follows. Values without a mark were called inactive. The call rests on the fitted dose curve; in most records, active means well fitted curve in the direction sought with a large enough effect; inconclusive means small, poorly fitted or top-dose-only effect, or effect the other way; inactive means no such curve, though single readings can be large or run the other way.
# Molecular target: Cytochrome P450 2D6 (Homo sapiens) (UniProt P10635)
# Sequence (P10635 whole entry, looked up): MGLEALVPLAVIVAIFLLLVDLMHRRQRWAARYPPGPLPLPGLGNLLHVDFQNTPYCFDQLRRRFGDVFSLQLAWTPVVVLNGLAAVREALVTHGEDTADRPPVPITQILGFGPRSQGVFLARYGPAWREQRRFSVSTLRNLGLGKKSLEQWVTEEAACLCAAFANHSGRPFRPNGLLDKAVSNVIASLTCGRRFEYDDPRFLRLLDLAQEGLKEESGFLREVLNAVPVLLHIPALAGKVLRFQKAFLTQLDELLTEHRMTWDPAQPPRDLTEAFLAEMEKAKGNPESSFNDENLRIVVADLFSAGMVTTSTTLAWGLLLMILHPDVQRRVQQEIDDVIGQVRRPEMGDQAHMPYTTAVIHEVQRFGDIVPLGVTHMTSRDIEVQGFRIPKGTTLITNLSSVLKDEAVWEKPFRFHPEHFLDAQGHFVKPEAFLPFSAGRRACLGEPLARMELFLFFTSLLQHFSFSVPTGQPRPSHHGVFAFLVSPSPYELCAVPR
# Assay: Cytochrome panel assay with activity outcomes
# Details: recombinant CYP, pro-luciferin dealkylation, luminescence, p450-cyp2d6; series mostly up to 57.1 µM
# On the % scale 0 is the no-effect control and ±100 the full control effect.
Structure (SMILES),AC50,"activity, negative = inhibition"
CCc1cccc2c(C=C(C#N)C#N)cn(CC(=O)N3CCCCC3)c12,inactive,–
Cc1cccc(N(CC(=O)NCCSCc2ccco2)S(=O)(=O)c2ccccc2)c1,10 µM (active),–
CCOc1ccc(-c2nnn(CC(=O)Nc3cc(OC)ccc3OC)n2)cc1OCC,inactive,–
CCOC(=O)Cc1csc(NC(=O)c2ccc(S(=O)(=O)N3CCCCC3)cc2)n1,inactive,–
CC(C)(Oc1ccc(Cl)cc1)C(=O)Nc1ccncc1,0.0316 µM (active),–
O=C(O)c1c[nH]c2c(ccc3[nH]cc(C(=O)O)c(=O)c32)c1=O,–,-3.58% [at 11.4 µM]
CCCCC1CC(/C(C)=N/NC(N)=O)OC1=O (configuration not stated),inactive,–
CC(=O)OC[C@@H]1O[C@H](CCON=C(C)C)C=C[C@@H]1OC(C)=O,–,-4.81% [at 11.4 µM]
Cn1c(=O)n(C)c2cc(S(=O)(=O)O)ccc21,inactive,–
CCNc1nc(Oc2c(Cl)cccc2Cl)cc(C(F)(F)F)n1,inactive,–
CN(C)CCNc1ccccn1,–,-15.2% [at 11.4 µM]
Cc1noc(C)c1-c1cncnc1N(C)Cc1ccco1,inactive,–
C/C(CCN1CCCc2nc(C)c(C)cc21)=N\O[C@@H](C)CN1CCCCc2nc(C)c(C)cc21,–,-11.7% [at 11.4 µM]
O=C(c1cnccn1)N1CCC2(CC1)CCN(C(c1ccccc1)c1ccccc1)CC2,3.98 µM (active),–
CC(C)(C)Nc1nc(N2CCCC2)nc(N2CCCC2)n1,3.55 µM (active),–
CCCCCC1=C2CNC(CC(C)C)(C(=O)OC)C=C2C(C)C1=O (configuration not stated),5.01 µM (active),–
Cn1c(=O)c2c(ncn2CC(COCc2ccccc2Cl)OCc2ccccc2Cl)n(C)c1=O (configuration not stated),15.8 µM (active),–
O=C(Nc1ccccc1)N1CCC2(CC1)CCN(C(=O)c1cnccn1)CC2,inactive,–
COc1cccc(-c2nc(NCCN3CCOCC3)c3ccccc3n2)c1,12.6 µM (active),–
N#C/C(=C\c1ccc(O)c(O)c1)C(=O)OCCc1cccs1,12.6 µM (active),–
CC(C)OC(=O)C(C)(C)Oc1ccc(C(=O)c2ccc(Cl)cc2)cc1,inactive,–
CCN1CCN(C(=S)c2ccc(Br)cc2)CC1,1 µM (active),–
COc1c(C)c2c(c(O)c1C/C=C(\C)CCC(=O)O)C(=O)OC2,inactive,–
Nc1ccc(N=Nc2c(S(=O)(=O)O)cc3ccccc3c2S(=O)(=O)O)cc1,–,8.88% [at 11.4 µM]
O=C(c1csnn1)N1CCC[C@@]2(CCN(Cc3nccs3)C2)C1,5.01 µM (active),–
CC(C)=CCNc1ncnc2nc[nH]c12,–,10.2% [at 11.4 µM]

Structure (SMILES),AC50,"activity, negative = inhibition"
O=C(O)c1cccnc1SCC(=O)N1CCCCCC1,inactive,–
Cc1cc(C(=O)OC2CCOC2=O)c2ccccc2n1 (configuration not stated),inactive,–
NC(N)=NC(N)=Nc1c(F)c(F)c(F)c(F)c1F,–,13.6% [at 11.4 µM]
COc1cccc2cc3c(=O)oc4ccccc4c3nc12,inactive,–
CS(=O)(=O)N1CCC[C@@]2(CCN(C(=O)Nc3cccc(F)c3)C2)C1,inactive,–
COc1ccc(Oc2ncc3nc(-c4cccs4)c(=O)n(Cc4cccc(OC)c4)c3n2)cc1,inactive,–
C[C@@]12C[C@H](O)[C@@H]3[C@H](CCC4=CC(=O)CC[C@]43C)[C@H]1CC[C@@H]2c1csc(N)n1,–,-10.6% [at 11.4 µM]
NCCOB(c1ccccc1)c1ccccc1,inactive,–
CCN1C(=O)[C@H]2[C@H]3[C@H](O)[C@H](O)C/C(=N/O[C@@H]4O[C@H](COC(C)=O)[C@@H](OC(C)=O)[C@H](OC(C)=O)[C@H]4OC(C)=O)[C@@H]3CC[C@@H]2C1=O,3.98 µM (active),–
CC(=O)OC[C@@H]1O[C@H](C/C=N\O[C@@H](C)c2cn([C@H]3COC[C@H]3O)nn2)C=C[C@@H]1OC(C)=O,–,10.3% [at 11.4 µM]
CC(=O)OCC1=C(C(=O)O)N2C(=O)[C@@H](NC(=O)Cc3cccs3)[C@@H]2SC1,inactive,–
O=C1CCc2cc(OCCCCc3nnnn3C3CCCCC3)ccc2N1,inactive,–
COc1ccc(NC(=O)N2CCCC3(CCNCC3)C2)cc1,inactive,–
O=[N+]([O-])c1ccc(C2CCCC/C2=N\OCc2cccc(F)c2)c([N+](=O)[O-])c1 (configuration not stated),inactive,–
CCn1c(CC(=O)Nc2ccc(C)cc2)nnc1SCC(=O)Nc1nc(C)cs1,inactive,–
O=C(O)CCC(=O)N1CCN(c2ccccn2)CC1,inactive,–
CCS(=O)(=O)N1CCC(C(=O)NCc2ccco2)CC1,inactive,–
O=C(c1cnccn1)N1CCC2(CCCN(c3ccccc3)C2)CC1,inactive,–
Cc1oc(-c2cccc(Cl)c2)[n+]([O-])c1C,inactive,–
CCc1cc(C(=O)NNC(=S)NCC2CCCO2)cs1 (configuration not stated),inactive,–
COc1ccc(Oc2ncc3nc(-c4cc(F)cc(F)c4)c(=O)n(C)c3n2)cc1,inactive,–
Clc1ccc(-c2csc(N3CCC(c4ccccc4)C3)n2)cc1 (configuration not stated),inactive,–
Cc1nn(-c2ccc(F)cc2)c(C)c1NS(=O)(=O)c1ccc2ccccc2c1,11.2 µM (active),–
CS(=O)(=O)N1CCC2(CCCN(c3ccncc3)C2)CC1,inactive,–
CCOC(=O)C(Sc1ncnc2c1sc1nc(N3CCOCC3)c3c(c12)CCCC3)c1ccccc1 (configuration not stated),inactive,–
Cc1cccc(C(=O)NC2CCN(C(=S)NCc3ccco3)CC2)c1,inactive,–

Structure (SMILES),AC50,"activity, negative = inhibition"
NCCNC(=O)c1ncsc1-c1cccc(F)c1,inactive,–
CC(C)CCN1C(=O)c2ccc(-c3nc4ccccc4c(=O)o3)cc2C1=O,inactive,–
CCn1c(-c2ccccc2Cl)nn(CC(=O)Nc2ccc(OC)cc2)c1=S,inactive,–
CCO/C([O-])=N/c1c[n+](N2CCOCC2)no1,inactive,–
CCOC(=O)c1c(NC(=O)Cn2nc([N+](=O)[O-])c(Br)c2C)sc2c1CCC(C)C2 (configuration not stated),inactive,–
CCN(CC)C(=O)c1ccc(O)c(OC)c1,inactive,–
CC(C)(CO)N1CCN(C(=S)Nc2ccccc2)CC1,–,-13.1% [at 11.4 µM]
CCCC/C=C/C(NC(=O)c1ccccc1)c1ccccc1 (configuration not stated),inactive,–
CNc1ncncc1-c1ccccc1OC,inactive,–
Cc1cccc(C)c1NC(=S)NC(=O)CCc1ccccc1,inactive,–
CS(=O)(=O)c1ccc(/C=N\NC(N)=S)cc1,–,9.53% [at 11.4 µM]
CSc1ccc(NC(=O)Nc2cc(C)ccn2)cc1,–,-10.4% [at 11.4 µM]
CSCC[C@@H]1NC(=O)C/C=C\[C@@H](C)COC(=O)[C@@H](C)COC1=O,–,16.4% [at 11.4 µM]
Cc1[nH]n(-c2ccccc2)c(=O)c1CCOC(=O)c1cccc(C(F)(F)F)c1,inactive,–
N[C@H](CCCP(=O)(O)O)C(=O)O,inactive,–
O=C(NCc1ccc2c(c1)OCO2)C1CC(c2cccc(Br)c2)=NO1 (configuration not stated),0.891 µM (active),–
COCC(=O)N1CCC2(CC1)CCN(C(=O)Nc1cccc(F)c1)CC2,inactive,–
O=C(O)[C@H]1[C@H](C(=O)O)[C@H](C(=O)O)C[C@@H]1C(=O)O,–,-4.27% [at 11.4 µM]
CCN1CCN(c2nc3c(c(=O)[nH]c(=O)n3C)n2CCCSc2ncccn2)CC1,inactive,–
CCC(NC(=O)c1ccccc1NC(=O)c1ccco1)C(=O)NC1CCCCC1 (configuration not stated),inactive,–
C[C@@H]1NCC[C@H](CC(=O)O)[C@H]1CC(=O)O,–,5.62% [at 11.4 µM]
N#Cc1ccc(-c2ccccc2)nc1SCC(=O)c1cccc(Cl)c1,inactive,–
O=C(c1ccccc1-c1nc(-c2ccccc2)no1)N1CCOCC1,inactive,–
CCN1CCCC1CNC(=O)C1c2cc(OC)c(OC)cc2C(=O)N(C)C1c1cccnc1 (configuration not stated),inactive,–
COC(=O)C1CCC(C)(C(=O)Nc2ccccc2)C1(C)C (configuration not stated),inactive,–
O=C1OCc2cccc3cccc1c23,inactive,–

Structure (SMILES),AC50,"activity, negative = inhibition"
O=C(O)c1ccc(C(=O)c2ccccc2)c(C(=O)O)c1,–,14.9% [at 11.4 µM]
COC(=O)C1=C(C)NC(C)=C(C(=O)OC(C)C)[C@H]1c1cccc2nonc12,–,3% [at 25.6 µM]
CCC/C=C(\CCC)C(NS(=O)(=O)c1ccc(Cl)cc1)c1ccc(C(=O)OC)cc1 (configuration not stated),inactive,–
COc1ccc(-c2c[n+]3c4n2CCCCC4=C(c2ccccc2)C3)cc1,1.78 µM (active),–
CCOC(=O)c1nc(N)sc1C(=O)OCC,inactive,–
O=C1C(C2=NC(C(=O)O)C3C(=O)N(c4ccc(Cl)cc4)C(=O)C23)=C(O)c2ccccc21 (configuration not stated),inactive,–
Nc1cc(Cl)nc(N/N=C/c2ccccc2[N+](=O)[O-])n1,inactive,–
O=C(c1ccncc1)N1CCC2(CC1)CCN(C(c1ccccc1)c1ccccc1)CC2,3.16 µM (active),–
CCOC(=O)C1=C(C)NC(=S)NC1c1cccc(O)c1 (configuration not stated),inactive,–
COc1ccc(CNc2ncncc2-c2ccccc2C(F)(F)F)c(OC)c1,0.398 µM (active),–
Cc1nc2c(ccc3nc(NC(=O)c4ccc5c(c4)OCCO5)sc32)s1,inactive,–
CCCC(=O)NNC(=O)CCC(=O)NCc1ccccc1,inactive,–
CNc1cc(NS(=O)(=O)c2ccc(N)cc2)nc(NC)n1,inactive,–
O=C(c1cccs1)n1nc(-c2ccc(Cl)cc2)nc1NCc1ccco1,inactive,–
Cc1onc(-c2c(F)cccc2Cl)c1C(=O)N[C@@H]1C(=O)N2[C@H]1SC(C)(C)[C@H]2C(=O)O,–,16.2% [at 11.4 µM]
Cc1ccc(C(=O)Nc2ccccc2Oc2ccccc2)cc1[N+](=O)[O-],inactive,–
CN(C)c1ncnc2ccc(-c3ccoc3)cc12,10 µM (active),–
O=S(=O)(Nc1ccc(Cc2ccncc2)cc1)c1ccc(Br)cc1,0.631 µM (active),–
O=c1[nH]c2[nH]c(=S)[nH]c(=S)c2[nH]1,–,-8.17% [at 11.4 µM]
Cc1ccccc1-c1cc(NCc2cccnc2)ncn1,inactive,–
CC(N)=NCc1cccc(CN)c1,inactive,–
O=C(O)CN(CCN(CC(=O)O)CC(=O)O)CCN(CC(=O)O)CC(=O)O,inactive,–
Clc1ccc2c(N3CCC(CCC4CCN(c5ncnc6cc(Cl)ccc56)CC4)CC3)ncnc2c1,0.794 µM (active),–
O=c1onc2n1-c1cc(Br)ccc1OC2,inactive,–

# Source: PubChem BioAssay AID1851 (National Center for Advancing Translational Sciences (NCATS), 2009)
